PubChem BioAssay (NCATS)
For part of these data: Entries with a potency or affinity are not part of this list. Active and inactive are the calls of the source. How the calls were made is not given here.

Columns and labels:
[1] = Ebola virus entry assay, green fluorescence channel
[2] = Ebola virus entry assay, blue channel fluorescence
[3] = Ebola virus entry assay, ratio channel
[4] = Ebola virus entry assay, green channel fluorescence
[5] = Ebola virus entry assay, reporter ratio channel; Channel type: primary
[6] = Ebola virus entry assay, blue channel (ratio component)

Measured: efficacy
Wherever efficacy is given: 0% is about no effect.

CN(C)CCc1c[nH]c2ccc(O)cc12
inactive: [1] -13.8% | [2] | [3] | [4] | [5] | [6]

CC(C)C(=O)Nc1cccc(C2CN3CCSC3=N2)c1 (centres undefined)
inactive: [1] -12.5% | [2] | [3] | [4] | [5] | [6]

C[C@H]1C[C@H]2[C@@H]3CCC4=CC(=O)C=C[C@]4(C)[C@H]3C(=O)C[C@]2(C)[C@@]1(O)C(=O)CO
inactive: [1] -24.9% | [2] | [3] | [4] | [5] | [6]

O=C(O)Cc1ccc2c(c1)C(=O)c1ccccc1CO2
inactive: [1] 17% | [2] | [3] | [4] | [5] | [6]

O=c1[nH]c(=O)n([C@H]2C[C@H](O)[C@@H](CO)O2)cc1C(F)(F)F
inactive: [1] 18.2% | [2] | [3] | [4] | [5] | [6]

C[C@@]12CCC[C@H]1[C@@H]1CC[C@H]3C[C@@H](O)CC[C@]3(C)[C@H]1CC2
inactive: [1] -12.6% | [2] | [3] | [4] | [5] | [6]

Nc1ccc(C(=O)NCC(=O)O)cc1
inactive: [1] 34% | [2] | [3] | [4] | [5] | [6]

CC1(C)S[C@@H]2[C@H](N=CN3CCCCCC3)C(=O)N2[C@H]1C(=O)O
inactive: [1] -47.1% | [2] | [3] | [4] | [5] | [6]

Oc1cc(O)c2c(c1)O[C@H](c1ccc(O)c(O)c1)[C@H](O)C2
inactive: [1] 34.8% | [2] | [3] | [4] | [5] | [6]

O=C(O)COC(=O)Cc1ccccc1Nc1c(Cl)cccc1Cl
inactive: [1] 31.8% | [2] | [3] | [4] | [5] | [6]

O=C(O)/C=C/c1ccc(Cn2ccnc2)cc1
inactive: [1] -14.9% | [2] | [3] | [4] | [5] | [6]

CCCCNc1cc(C(=O)O)cc(S(N)(=O)=O)c1Oc1ccccc1
inactive: [1] -14.8% | [2] | [3] | [4] | [5] | [6]

O=c1cc(CO)occ1O
inactive: [1] 16.7% | [2] | [3] | [4] | [5] | [6]

NC(=O)CCCCC1CCSS1 (centres undefined)
inactive: [1] 19.1% | [2] | [3] | [4] | [5] | [6]

CCOC(=O)[C@@](C)(N)Cc1ccc(O)c(O)c1
inactive: [1] 38.1% | [2] | [3] | [4] | [5] | [6]

CN1CCN(c2cc3c(nn2)Oc2ccccc2N3C)CC1
inactive: [1] -18% | [2] | [3] | [4] | [5] | [6]

CC1CC(OC(=O)C(O)c2ccccc2)CC(C)(C)N1C (centres undefined)
inactive: [1] 9.62% | [2] | [3] | [4] | [5] | [6]

CC(=O)[C@H]1CC[C@H]2[C@@H]3CC=C4C[C@@H](O)CC[C@]4(C)[C@H]3CC[C@]12C
inactive: [1] -13.3% | [2] | [3] | [4] | [5] | [6]

CC(=O)OCC1=C(C(=O)O)N2C(=O)[C@@H](NC(=O)CSc3ccncc3)[C@H]2SC1
inactive: [1] -6.58% | [2] | [3] | [4] | [5] | [6]

CC(C)=CCC/C(C)=C/CC/C(C)=C/C(=O)OCC(=O)[C@@]1(O)CC[C@H]2[C@@H]3CCC4=CC(=O)C=C[C@]4(C)[C@H]3[C@@H](O)C[C@@]21C
inactive: [1] 14.4% | [2] | [3] | [4] | [5] | [6]

O=C1NC(=O)[C@@]2(CCOc3ccc(F)cc32)N1
inactive: [1] -52% | [2] | [3] | [4] | [5] | [6]

O=C(CCNNC(=O)c1ccncc1)NCc1ccccc1
inactive: [1] -17% | [2] | [3] | [4] | [5] | [6]

CN(C)CC[C@@H](c1ccc(Cl)cc1)c1ccccn1
inactive: [1] -31.3% | [2] | [3] | [4] | [5] | [6]

O=C(O)[C@H](O)[C@@H](O)[C@H](O[C@@H]1O[C@H](CO)[C@H](O)[C@H](O)[C@H]1O)[C@H](O)CO
inactive: [1] 24.3% | [2] | [3] | [4] | [5] | [6]

CCCc1nc(C)c2c(=O)[nH]c(-c3cc(S(=O)(=O)N4CCN(CC)CC4)ccc3OCC)nn12
inactive: [1] 25.4% | [2] | [3] | [4] | [5] | [6]

O=C1C(CCS(=O)c2ccccc2)C(=O)N(c2ccccc2)N1c1ccccc1 (centres undefined)
inactive: [1] 28.5% | [2] | [3] | [4] | [5] | [6]

C[C@H](O)C(=O)Nc1c(I)c(C(=O)NC(CO)CO)c(I)c(C(=O)NC(CO)CO)c1I
inactive: [1] 6.82% | [2] | [3] | [4] | [5] | [6]

CCCCCC1Nc2cc(C(F)(F)F)c(S(N)(=O)=O)cc2S(=O)(=O)N1 (centres undefined)
inactive: [1] -15.8% | [2] | [3] | [4] | [5] | [6]

CCOCCOC(=O)/C=C/c1ccc(OC)cc1
inactive: [1] 19.6% | [2] | [3] | [4] | [5] | [6]
